# Screening results from PubChem BioAssay.
# Rows were chosen to be rich in hits. Some 2.3% of all compounds tested hit in one or more screens of this group.
# M1 ag parental – nonselective activator or artifact in parental CHO-K1 cells; Fluo-8 calcium fluorescence; scaled to maximal ATP response, vehicle zero; activation, % at 3 µM; hit rate 0.48% among 360,000; AID 602248; in the data active = activation above about 15%;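 also: untransfected CHO-K1 host cells lacking M1 receptor as counterscreen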
# M1 PAM parental – nonselective activator or artifact in parental CHO-K1 calcium assay; ATP EC20, Fluo-8 calcium fluorescence; 0% at ATP EC20, 100% at ATP max; activation, % at 3 µM; hit rate 0.02% among 360,000; AID 602247;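 active = activation above the run cutoff, the mean activation of all test compounds plus 3 SD, cut at about 40% in these data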;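 also: peak over basal fluorescence ratio in a 140 s read after ATP addition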
# CHRM1 antagonist – antagonists of human M1 muscarinic receptor | P11229 | CHO-K1 hM1, Fluo-8 calcium fluorescence, ACh EC80 antagonist | inhibition, % at 3 µM | hit rate 1.3% among 360,000 | AID 588852;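 active = percent inhibition above its own plate's cutoff, namely the mean of that plate's compound wells plus 3 SD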;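 also: peak over basal fluorescence ratio during 140 s after agonist addition; 0% = ACh EC80 plus DMSO and 100% = DMSO alone without agonist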
# Target sequence (P11229 whole entry, looked up): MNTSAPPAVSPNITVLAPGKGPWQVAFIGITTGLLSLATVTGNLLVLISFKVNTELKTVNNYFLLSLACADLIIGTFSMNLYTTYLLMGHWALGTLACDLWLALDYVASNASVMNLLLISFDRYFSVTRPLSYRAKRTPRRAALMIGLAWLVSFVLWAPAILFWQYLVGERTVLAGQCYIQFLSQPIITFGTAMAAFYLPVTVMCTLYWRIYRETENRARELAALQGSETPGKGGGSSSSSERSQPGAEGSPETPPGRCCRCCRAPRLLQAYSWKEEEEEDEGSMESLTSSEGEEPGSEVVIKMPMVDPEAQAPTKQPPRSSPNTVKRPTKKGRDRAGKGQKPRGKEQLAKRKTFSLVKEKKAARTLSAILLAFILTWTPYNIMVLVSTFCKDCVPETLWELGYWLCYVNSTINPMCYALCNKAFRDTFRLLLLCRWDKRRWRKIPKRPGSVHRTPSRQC
# CHRM1 PAM – positive allosteric modulators of human M1 muscarinic receptor. hit rate 0.088% among 360,000. P11229. activation, % at 3 µM. AID 588819. CHO-K1 hM1, Fluo-8 calcium fluorescence, ACh EC20; 0% = ACh EC20, 100% = maximal ACh; in the data active = activation above about 19%, passing the limit was not always enough
# CHRM1 agonist – human M1 muscarinic receptor agonism | P11229 | CHO-K1 hM1, Fluo-8 calcium fluorescence, agonist mode; 0% DMSO, 100% acetylcholine EC100 | activation, % at 3 µM | hit rate 0.33% among 360,000 | AID 588814;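 active = activation above the run's mean compound activation plus 3 SD, cut at about 16% in these data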;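 also: peak over basal fluorescence ratio within a 140 s kinetic read after compound addition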
# CHO-K1 Ca antag – counter-screen for M1 antagonists: effect in parental CHO-K1 cells; AID 602250; hit rate 0.6% among 360,000; ATP-induced calcium, Fluo-8 fluorescence; inhibition, % at 3 µM;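 active = inhibition above a per-plate cutoff, the plate's mean sample inhibition plus 3 SD, cut at about 24% in these data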;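 also: 0% = DMSO plus EC80 ATP and 100% = DMSO alone without ATP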
# Starred values were filed as active, the others as inactive.
SMILES,M1 ag parental,M1 PAM parental,CHRM1 antagonist,CHRM1 PAM,CHRM1 agonist,CHO-K1 Ca antag
O=C(C[n+]1ccc(Cc2ccccc2)cc1)Nc1ccc([N+](=O)[O-])cc1Cl,0,24,86*,-22,-6,-21
CN(C(=O)COC(=O)c1ccccc1NCc1ccco1)c1c(N)n(Cc2ccccc2)c(=O)[nH]c1=O,0,-8,-10,2,-2,-4
Cn1nc(C(C)(C)C)cc1C(=O)NCc1cc(F)cc2c1OCOC2,15*,-14,41*,-4,6,31*
CCOC(=O)Cc1csc(NC(=O)Nc2cccs2)n1,16*,-21,11,-12,1,-11
Cn1c(SCCN2CCCC2)nnc1C1CCN(S(=O)(=O)c2ccc(F)cc2)CC1,1,7,33*,-24,-12,-11
O=C(NC1CCCCC1)C(=S)NCCc1ccccc1,21*,9,-9,3,-6,-5
COc1cccc(C=Cc2nccc3ccccc23)c1OC,0,-6,2,-4,-4,14
CCOC(=O)c1sc(NC(=O)c2cccs2)cc1C,4,7,-16,8,-4,12
Cc1ccc(C)n1-n1c(C)nc2sc3c(c2c1=O)CCCCC3,1,19,28*,-21,-5,-9
CN(C)S(=O)(=O)N1CCN(c2cccc(Cl)c2)CC1,0,2,-1,3,-4,-7
CNc1ccc(C(O)(C(F)(F)F)C(F)(F)F)cc1C(O)(C(F)(F)F)C(F)(F)F,0,-8,6,4,-6,35*
COc1ccc(-c2nc(-c3ccc(NC(=O)c4ccncc4)cc3)no2)cc1OC,4,-7,39*,-21,0,8
OC(c1ccc(F)cc1)c1nc(-c2cncnc2)cs1 (stereo not drawn),1,15,-13,15,0,-10
O=C(Cn1cccc1C(=O)c1ccccc1)NCc1ccccc1,0,10,-8,3,-4,-6
CC[C@@H](NS(=O)(=O)c1ccc(C)cc1)C(=O)Oc1ccc2c3c(c(=O)oc2c1)CCC3,12,-5,-1,-10,-6,3
CCC(C)NC(=O)c1c(N)n(/N=C/c2cccnc2)c2nc3ccccc3nc12 (stereo not drawn),-1,-4,0,14,-1,25*
CCc1ccc(-n2cc(-c3ccc(F)cc3)[n+]3c2SCCC3)cc1,1,19,52*,-32,-13,0
Cc1cc(C(=O)NC(C)C2CC2)c(Cl)cc1Cl (stereo not drawn),0,-1,-9,8,-5,-4
O=C(CCCN1CCC(O)(c2cccc(C(F)(F)F)c2)CC1)c1ccc(F)cc1,5,17,-2,-4,8,-9
Cc1cc2nc3n(c2cc1C)CC1CC(C(=O)NCC2CC2)N(C)C31 (stereo not drawn),0,-3,42*,-19,-11,-4
Cc1ccc(NC(=O)Nc2ccc(F)cc2)cc1Cl,12,-6,11,-20,3,26*
CCCC1(C(=O)OCC)NC(c2ccc(OC)cc2OC)C2C(=O)N(c3ccc4c(c3)OCCO4)C(=O)C21 (stereo not drawn),1,-4,1,1,-1,46*
O=C(Nc1cccc(/C=C/c2ccccn2)c1)c1ccc(-n2cncn2)c([N+](=O)[O-])c1,10,-15,20*,-8,1,7
CCOC(=O)C1CCCN(CCC(=O)Nc2cccc(C)c2)C1 (stereo not drawn),0,-7,13,-19,43*,20
CCCCCCCCCCCCCCCC[n+]1ccc(/C=N/O)cc1,0,32,31*,-24,-12,-16
SMILES,M1 ag parental,M1 PAM parental,CHRM1 antagonist,CHRM1 PAM,CHRM1 agonist,CHO-K1 Ca antag
Cn1ccnc1C1CCCCN1Cc1nc(Cc2cccc(C(F)(F)F)c2)no1 (stereo not drawn),1,26,54*,-33,-13,-19
CC(=O)c1ccc(N2CCN(CC(O)COC(c3ccccc3)c3ccccc3)CC2)cc1 (stereo not drawn),2,18,91*,-36,-14,15
CC1CN(C(=O)CCNC(=O)c2ccc(Cl)cc2)CC(C)O1 (stereo not drawn),0,11,-9,6,-3,-8
COc1ccc(Cc2nnc(NC(=O)c3ccccc3F)s2)cc1,0,-9,-4,5,3,9
NC(=O)CSc1nnc(SCc2ccc(F)cc2)s1,1,-10,-3,8,-6,12
O=C(CNS(=O)(=O)c1c(Cl)cccc1Cl)OCC(=O)N1CCN(c2ccccc2)CC1,1,-12,13,-6,-7,26*
NC(=O)c1nsc(C(=O)N(c2ccccc2F)C(C(=O)NCc2ccc(F)cc2)c2ccc(O)cc2)c1N (stereo not drawn),8,5,37*,-20,-1,4
Nc1ccc(S(=O)(=O)N2CCCC2)cc1,1,14,-6,2,-5,-3
COn1c(-c2ccc(Cl)cc2)nc2ncccc21,-1,-21,4,-1,-11,-2
CC(C)(CNc1ccc(S(=O)(=O)C(F)(F)F)cc1[N+](=O)[O-])N1CCOCC1,0,4,17,-6,-2,-6
CN(C)c1ccc(/C=C/C(=O)c2cccnc2)cc1,65*,-8,28,-18,60*,20
CC1(c2ccc(OC(F)F)cc2)NC(=O)N(CC(=O)Nc2ccc(S(N)(=O)=O)cc2)C1=O (stereo not drawn),0,-5,11,-3,-3,-2
CCc1ccc(CCC(=O)Nc2sc3c(c2C#N)CCCC3)o1,0,15,1,-3,-6,-6
CCC(C)Sc1ccc([C@H]2N[C@@](Cc3ccccc3)(C(=O)OC)[C@H]3C(=O)N(CC)C(=O)[C@@H]23)cc1OC (stereo partly drawn),0,-16,-7,15,3,-7
O=C(NNC(=O)C1C2C=CC(C2)C1C(=O)O)c1ccccc1O (stereo not drawn),0,7,-3,6,1,11
COCC(=O)Nc1nc(-c2ccc([N+](=O)[O-])cc2)cs1,4,16,-10,9,-3,-17
O=C(Cc1ccccc1F)Nc1nc(-c2ccc(F)c(F)c2)cs1,6,7,9,-16,-8,-7
CC(=O)Nc1ccc(CN2C(=O)C(C)(C)ON=C2c2ccc(C(F)(F)F)cc2)cc1,0,-10,0,8,0,37*
CCC(O)c1c(-c2ccccc2)nn(C)c1Cl (stereo not drawn),0,5,-9,7,-6,3
CCC(=O)N1CCN(c2ccnc3cc(Cl)ccc23)CC1,2,15,-11,4,-4,-11
c1ccc(CSc2nnc(-c3ccncc3)o2)cc1,0,-6,-2,16,0,2
O=S1(=O)CC(N2CCN(CCO)CC2)CN1C1CCCCC1 (stereo not drawn),1,13,-11,12,-3,5
O=C(NCC1CCCO1)c1cc2c([nH]c3ccccc32)c(-c2cccc(Cl)c2)n1 (stereo not drawn),5,-19,35*,-24,-2,14
